CYP2C9 act: human CYP2C9 activators, primary screen, biochemical, luminescence; 1.4% of 96,000 active; activation factor at 5 µM; recombinant CYP2C9, luciferin-H conversion; stronger effect = higher value; factor 1 = untreated enzyme, 0 = blocked;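 active = activation factor of 2 or more for CYP2C9 at a 5 µM dose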
CYP2C19 inh: blockers of cytochrome P450 2C19 activity – biochemical, luminescence, ADME assay, primary screen; 21% of 96,000 active; inhibition, % at 5 µM; P33261; CYP2C19 Supersomes, luciferin-H EGE luminescence, 30 min;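 active = CYP2C19 inhibition above a set limit at 5 µM in the primary screen, cut at about 50% in these data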
Target sequence (P33261 whole entry, looked up): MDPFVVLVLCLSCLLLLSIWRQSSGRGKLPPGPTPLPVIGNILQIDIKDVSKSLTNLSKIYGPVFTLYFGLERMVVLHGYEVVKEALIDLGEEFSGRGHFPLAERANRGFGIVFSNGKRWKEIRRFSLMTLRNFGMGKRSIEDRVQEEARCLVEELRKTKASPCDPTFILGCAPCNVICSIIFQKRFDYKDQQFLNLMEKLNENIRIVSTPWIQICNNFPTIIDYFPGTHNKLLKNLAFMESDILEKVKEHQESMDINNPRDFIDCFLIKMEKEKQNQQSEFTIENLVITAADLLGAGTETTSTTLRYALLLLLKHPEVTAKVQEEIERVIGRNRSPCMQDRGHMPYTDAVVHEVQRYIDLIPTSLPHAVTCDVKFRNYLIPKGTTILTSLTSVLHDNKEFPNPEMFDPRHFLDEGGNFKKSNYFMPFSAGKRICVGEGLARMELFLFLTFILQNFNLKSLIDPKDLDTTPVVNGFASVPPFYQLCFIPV
CYP2C19 act: human CYP2C19 activators, primary screen, biochemical, luminescence; activation factor at 5 µM; recombinant CYP2C19, luciferin-H EGE luminescence; stronger effect = higher value; 0 = fully inhibited enzyme, 1 = untreated enzyme; Cytochrome P450 2C19 (Homo sapiens), P33261; 96,000 tested, under 10 active;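 active = activation factor of at least 2 at 5 µM in the primary screen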
CYP2C9 inh: blockers of cytochrome P450 2C9 activity – biochemical, luminescence, ADME assay, primary screen | P11712 | CYP2C9 Supersomes, luciferin-H conversion | inhibition, % at 5 µM | 20% of 96,000 active | AID 777, 2007;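 active = blocking of liver enzyme CYP2C9 beyond about 50% at 5 µM, limit read from the data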
Measles CPE: compounds protecting cells from measles virus cytopathic effect, primary screen, measles RdRp inhibitor project, single point, MLSMR library, absorbance; Measles virus-infected cells, CPE protection; protection (pct of control), % at 4 µM; 1.5% of 140,000 active; AID 841, 2007; in the data active = protection mostly above about 24%, no sharp cut-off; inactive = mostly below about 26%
Numbers stand for hits. Hits are enriched below; roughly 22% of the tested compounds scored in any of these assays.

COc1ccc(NC(=O)c2ccco2)c(OC)c1 was read as CYP2C9 act inactive, CYP2C19 inh inactive, CYP2C19 act inactive, CYP2C9 inh inactive and Measles CPE inactive.
`COc1ccc(C2CC(C(F)(F)F)n3nc(C(=O)O)c(Br)c3N2)cc1` (centres undefined) gave CYP2C9 act inactive, CYP2C19 inh inactive, CYP2C19 act inactive, CYP2C9 inh inactive and Measles CPE inactive.
For O=C(COC(=O)c1cccnc1Cl)NCc1ccc2c(c1)OCO2 the results were Measles CPE 33.
`c1ccc(CCNc2nc(-c3cccnc3)cs2)cc1` gave CYP2C9 act inactive, CYP2C19 inh 92, CYP2C19 act inactive, CYP2C9 inh 59 and Measles CPE inactive.
Screening C=CCCCCCCCCC(=O)NN returned CYP2C9 act inactive, CYP2C19 inh 100, CYP2C19 act inactive, CYP2C9 inh 89 and Measles CPE inactive.
Cc1ccccc1Nc1nc(-c2sc(NC(=O)c3cccc(Cl)c3)nc2C)cs1 was read as CYP2C9 act inactive, CYP2C19 inh inactive, CYP2C19 act inactive, CYP2C9 inh inactive and Measles CPE inactive.
Screening Cn1cc(Br)c(C(=O)N2CCN(c3cccc(Cl)c3)CC2)n1 returned Measles CPE inactive.
Screening CCc1cccc(CC)c1N(COC)C(=O)Cn1c(CO)nc2ccccc21 returned CYP2C9 act inactive, CYP2C19 inh inactive, CYP2C19 act inactive, CYP2C9 inh 51 and Measles CPE inactive.
`CC(C)COc1ccc(CSCCNC(=S)Nc2ccccc2)cc1` gave CYP2C9 act inactive, CYP2C19 inh inactive, CYP2C19 act inactive, CYP2C9 inh 58.3 and Measles CPE inactive.
COc1ccc(C(c2nnnn2Cc2cccs2)N2CCN(c3ccccc3F)CC2)cc1 (centres undefined) was read as CYP2C9 act inactive, CYP2C19 inh 92, CYP2C19 act inactive, CYP2C9 inh 90 and Measles CPE inactive.
CC(C)CC1(C)NC(=O)N(CCN2C(=O)c3ccccc3C2=O)C1=O (centres undefined) was read as CYP2C9 act inactive, CYP2C19 inh 75, CYP2C19 act inactive, CYP2C9 inh inactive and Measles CPE inactive.
COC(=O)c1ccc(NC(=S)N2CCC(C(N)=O)CC2)cc1 was read as Measles CPE inactive.
Screening Clc1ccc(C2C3=C(Nc4ncnn42)c2ccccc2CC3)cc1 (centres undefined) returned CYP2C9 act inactive, CYP2C19 inh 80, CYP2C19 act inactive, CYP2C9 inh 69 and Measles CPE inactive.
For Cc1ccc(C)c(N(CC(=O)N/N=C/c2ccc(-c3ccc([N+](=O)[O-])cc3)o2)S(=O)(=O)c2ccccc2)c1 the results were CYP2C9 act inactive, CYP2C19 inh inactive, CYP2C19 act inactive, CYP2C9 inh 60.7 and Measles CPE inactive.
COc1ccccc1S(=O)(=O)Cc1ccc(C(=O)NC2CCCCC2)o1 was read as CYP2C9 act inactive, CYP2C19 inh inactive, CYP2C19 act inactive and CYP2C9 inh inactive.
COc1cc(S(=O)(=O)NC2CCCC2)ccc1Cl was read as CYP2C9 act 3, CYP2C19 inh 93.7, CYP2C19 act inactive, CYP2C9 inh inactive and Measles CPE inactive.
`Cc1cccc(NS(=O)(=O)c2cnc[nH]2)c1` gave Measles CPE inactive.
For CCC1CCCCN1C(=O)COc1cc(=O)n(C)c2ccccc12 (centres undefined) the results were CYP2C9 act inactive, CYP2C19 inh 59, CYP2C19 act inactive, CYP2C9 inh inactive and Measles CPE inactive.
Screening COc1ccc(OC)c(/C=N/N(C)c2ccccc2)c1 returned CYP2C9 act inactive, CYP2C19 inh 66.6, CYP2C19 act inactive, CYP2C9 inh 55.5 and Measles CPE inactive.
For COc1ccc(S(=O)(=O)NC(CC(=O)NCc2ccco2)C(C)C)cc1 (centres undefined) the results were CYP2C9 act inactive, CYP2C19 inh 61, CYP2C19 act inactive, CYP2C9 inh inactive and Measles CPE inactive.
`O=C(CCC1CCCCC1)Nc1ccccc1O` gave CYP2C9 act inactive, CYP2C19 inh 93, CYP2C19 act inactive, CYP2C9 inh 64 and Measles CPE inactive.
For COc1cccc(C2c3c(oc4ccccc4c3=O)C(=O)N2CCCN2CCOCC2)c1 (centres undefined) the results were Measles CPE inactive.
Screening CC(C)Oc1cc(NC(=O)CSCC(=O)Nc2cccc(C(F)(F)F)c2)c(Cl)cc1Cl returned CYP2C9 act inactive, CYP2C19 inh inactive, CYP2C19 act inactive, CYP2C9 inh inactive and Measles CPE inactive.
For O=C(CSc1nnc(NC2CCCCC2)s1)NN1C(=O)NC2(CCCCC2)C1=O the results were Measles CPE inactive.
COc1ccc(C)cc1S(=O)(=O)N(CC(=O)Nc1cccc([N+](=O)[O-])c1)c1cc(C)cc(C)c1 was read as CYP2C9 act inactive, CYP2C19 inh inactive, CYP2C19 act inactive, CYP2C9 inh 93 and Measles CPE inactive.
Screening COc1ccc(-c2nc(CNS(=O)(=O)c3ccc(OC)c(OC)c3)cs2)cc1 returned CYP2C9 act inactive, CYP2C19 inh 82, CYP2C19 act inactive, CYP2C9 inh 55 and Measles CPE inactive.
`CCN(CC)S(=O)(=O)c1ccc2[nH]cc(C(=O)NCCc3ccc(OC)c(OC)c3)c(=O)c2c1` gave CYP2C9 act inactive, CYP2C19 inh 56.8, CYP2C19 act inactive, CYP2C9 inh 60.1 and Measles CPE inactive.
Screening Brc1ccc(C2Nc3cccc4cccc(c34)N2)o1 returned CYP2C9 act inactive, CYP2C19 inh 71, CYP2C19 act inactive, CYP2C9 inh inactive and Measles CPE inactive.
Screening COc1ccc(NC(=O)c2ccc(-n3cccn3)nc2)cc1 returned CYP2C9 act inactive, CYP2C19 inh inactive, CYP2C19 act inactive, CYP2C9 inh inactive and Measles CPE inactive.
CCCN1C2=NCCCN2c2ccccc21 was read as CYP2C9 act inactive, CYP2C19 inh inactive, CYP2C19 act inactive, CYP2C9 inh inactive and Measles CPE inactive.
Screening O=C(NC(=S)Nc1ccc(Cc2ccncc2)cc1)c1ccccc1 returned Measles CPE inactive.
For O=C(c1ccco1)N1CCN(CC(O)COc2ccc3oc4ccccc4c3c2)CC1 (centres undefined) the results were CYP2C9 act inactive, CYP2C19 inh inactive, CYP2C19 act inactive, CYP2C9 inh 51 and Measles CPE inactive.

Bioassay records deposited in PubChem by several laboratories.
